# Reference: PubChem BioAssay (EPA / NIEHS)
# “And” between values parts separate entries of the source, which are not always exact repeats. Equal values may be shown once. Records with an inconclusive call do not appear. The source made the active and inactive calls. Rule for the calls, unless noted: active = hit-call score of the fitted dose curve at least 0.9, where 1 is the maximum; inconclusive = response in the unintended direction; inactive = score below 0.9.
# Key:
# [1] = system: zebrafish Peroxisome Proliferator-activated Receptor gamma (PPARg), gene 557037; experiment: ATG_zfPPARg_XSP2: Attagene TRANS-FACTORIAL Multi-Species (XSP2) HepG2 Assay for zebrafish Peroxisome Proliferator-activated Receptor gamma (PPARg) (AID 2283833);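 note: actives increase reporter signal over DMSO so AC50 reflects activation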
# Outline: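 Multi-species TRANS format in HepG2, 24 h dosing; medium also contained 3 nM 6-alpha-fluorotestosterone and 1.5 nM norgestrel to stimulate androgen receptor. Zebrafish PPARg-GAL4 induced reporter mRNA was measured by RT-PCR/capillary electrophoresis.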
# [2] = system: turtle Thyroid Hormone Receptor, alpha (TRa), gene 101949057; experiment: ATG_trTRa_XSP2: Attagene TRANS-FACTORIAL Multi-Species (XSP1) HepG2 Assay for turtle Thyroid Hormone Receptor, alpha (TRa) (AID 2283834);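 note: hits raise reporter mRNA over the DMSO baseline so AC50 marks activators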
# Outline: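 Transfection of HepG2 with multiple reporter transcription units, then chemical dosing for 24 h. Total RNA was reverse-transcribed, reporter sequences PCR-amplified and FAM-labelled, then sized by capillary electrophoresis. DMSO served as baseline.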
# [3] = ATG_M_61_XSP2: Attagene TRANS-FACTORIAL Multi-Species (XSP2) HepG2 Assay for M61 Transcription Factor (Internal Marker) (AID 2283835; active = hit-call score of the fitted dose curve at least 0.9, where 1 is the maximum; inactive = score below 0.9;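 note: active means a rise in signal above the DMSO baseline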)
# Outline: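 HepG2 cells transiently transfected with multiple GAL4-UAS reporter units; reporter mRNA measured 24 h after dosing by RT-PCR, fluorescent labelling and capillary electrophoresis. Medium contained 3 nM 6-alpha-fluorotestosterone and 1.5 nM norgestrel; internal marker, DMSO baseline.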
# [4] = biological target: zebrafish Thyroid Hormone Receptor beta (TRb), thrb (gene 30607) (UniProt Q9PVE4); experiment: ATG_zfTRb_XSP2: Attagene TRANS-FACTORIAL Multi-Species (XSP1) HepG2 Assay for zebrafish Thyroid Hormone Receptor beta (TRb) (AID 2283836);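 for AC50: potency for induction of reporter signal above DMSO so agonist direction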
# Outline: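 HepG2 cells transiently transfected with chimeric zebrafish TRb-GAL4 reporter units, dosed 24 h with 3 nM 6-alpha-fluorotestosterone and 1.5 nM norgestrel present. Reporter mRNA quantified by RT-PCR and capillary electrophoresis; gain fitted against DMSO.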
# [5] = biological target: human Thyroid hormone Receptor alpha (TRa), THRA (gene 7067) (UniProt P10827); experiment: ATG_hTRa_XSP2: Attagene TRANS-FACTORIAL Multi-Species (XSP2) HepG2 Assay for human Thyroid hormone Receptor alpha (TRa) (AID 2283838)
# Outline: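 HepG2 cells were transiently transfected with GAL4-UAS reporter units for chimeric human TRa-Gal4 and dosed for 24 hours, with 3 nM 6-alpha-fluorotestosterone and 1.5 nM norgestrel present. Reporter mRNA was quantified by RT-PCR, FAM labelling and capillary electrophoresis, with gain of signal fitted versus DMSO.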
# [6] = biological target: frog Thyroid hormone Receptor alpha (TRa), thra-a (gene 397942) (UniProt P15204); experiment: ATG_frTRa_XSP2: Attagene TRANS-FACTORIAL Multi-Species (XSP2) HepG2 Assay for frog Thyroid hormone Receptor alpha (TRa) (AID 2283839);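 for AC50: AC50 reflects induction of frog TRa-driven reporter mRNA above DMSO baseline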
# Outline: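 Transfect HepG2 with multiple reporter units (GAL4-UAS), dose chemical, incubate 24 h. Isolate RNA, reverse-transcribe, PCR-amplify reporter, label with 6-FAM by primer extension, digest with HpaI, run capillary electrophoresis; induction scored against DMSO.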
# [7] = biological target: human Thyroid hormone Receptor beta (TRb), THRB (gene 7068) (UniProt P10828); experiment: ATG_hTRb_XSP2: Attagene TRANS-FACTORIAL Multi-Species (XSP2) HepG2 Assay for human Thyroid hormone Receptor beta (TRb) (AID 2283840);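 note: actives raise reporter mRNA so potency reflects agonist-like gain of signal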
# Outline: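 Transient transfection of human HepG2 with multi-species NR-Gal4/GAL4-UAS reporter constructs; 24 h compound treatment; RNA isolation, reverse transcription, PCR and HpaI digest; capillary electrophoresis of labeled fragments; activity fitted upward versus DMSO.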
# [8] = system: Sodium/Iodide Symporter (NIS), SLC5A5 (gene 6528); experiment: CPHEA_Stoker_NIS_Inhibition_RAIU: CPHEA's Radioactive Iodide Uptake (RAIU) Assay for Sodium/Iodide Symporter (NIS) Inhibition, Stoker and Laws Labs (AID 2283841)
# Outline: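 Test chemicals, six concentrations from 0.001 to 100uM in 0.5% DMSO, were co-incubated with carrier-free 125I (final 329pM) on hNIS-HEK293T-EPA monolayers in pH 7.4 HEPES-buffered HBSS. Plates stood 2 hours at room temperature, then were washed cold and counted.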
# [9] = CPHEA_Stoker_NIS_Cytotoxicity: Cytotoxicity Assessment for CPHEA's Radioactive Iodide Uptake (RAIU) Assay for Sodium/Iodide Symporter (NIS) Inhibition, Stoker and Laws Labs (AID 2283897);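 for AC50: active means loss of ATP signal versus DMSO meaning cytotoxicity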
# Outline: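 Viability in hNIS-HEK293T-EPA cells is scored as a drop in luciferase-detected ATP following 2-hour room-temperature exposure (0.001–100uM; triplicate wells, three cell passages), with DMSO as negative control.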
# [10] = CEETOX_H295R_11DCORT_noMTC: CeeTox H295R High-throughput Steroidogenesis Assay for 11-Deoxycortisol (11DCORT), maximum tolerated concentration (MTC) filtered results only (AID 2283911; active = hit-call score of the fitted dose curve at least 0.9, where 1 is the maximum; inactive = score below 0.9); settings: actives raise or lower the signal
# Outline: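 Steroidogenesis was stimulated in H295R cells with 10 uM forskolin for 48 h before a 48 h chemical exposure. Secreted 11-deoxycortisol was measured by tandem mass spectrometry and fitted bidirectionally against DMSO controls.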
# [11] = CEETOX_H295R_OHPREG_noMTC: CeeTox H295R High-throughput Steroidogenesis Assay for OH-Pregnenolone (OHPREG), maximum tolerated concentration (MTC) filtered results only (AID 2283912; active = hit-call score of the fitted dose curve at least 0.9, where 1 is the maximum; inactive = score below 0.9); settings: actives raise or lower the signal
# Outline: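 H295R cells prestimulated 48 h with 10 uM forskolin, then exposed 48 h to compound (0.1% DMSO). 17alpha-hydroxypregnenolone in medium measured by MTBE extraction and HPLC-MS/MS; bidirectional fit vs DMSO, concentrations not MTT/MTC-filtered.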
# [12] = CEETOX_H295R_OHPROG_noMTC: CeeTox H295R High-throughput Steroidogenesis Assay for OH-Progesterone (OHPROG), maximum tolerated concentration (MTC) filtered results only (AID 2283914; active = hit-call score of the fitted dose curve at least 0.9, where 1 is the maximum; inactive = score below 0.9); settings: actives raise or lower the signal
# Outline: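 H295R cells prestimulated 48 h with 10 uM forskolin, then exposed 48 h to chemical (0.1% DMSO final). 17alpha-hydroxyprogesterone in medium quantified by HPLC-MS/MS after MTBE extraction; bidirectional fitting versus DMSO, concentrations not MTC-filtered.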
# [13] = CEETOX_H295R_CORTISOL_noMTC: CeeTox H295R High-throughput Steroidogenesis Assay for Cortisol, maximum tolerated concentration (MTC) filtered results only (AID 2283916; active = hit-call score of the fitted dose curve at least 0.9, where 1 is the maximum; inactive = score below 0.9); settings: actives raise or lower the signal
# Outline: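 H295R human adrenal cells prestimulated 48 h with 10 uM forskolin, then exposed 48 h to chemical in 0.1% DMSO; cortisol in medium quantified by HPLC-MS/MS; bidirectional fit vs DMSO baseline, concentrations not MTT-filtered for MTC.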
# [14] = CEETOX_H295R_CORTIC_noMTC: CeeTox H295R High-throughput Steroidogenesis Assay for Corticosterone (CORTIC), maximum tolerated concentration (MTC) filtered results only (AID 2283917; active = hit-call score of the fitted dose curve at least 0.9, where 1 is the maximum; inactive = score below 0.9); settings: actives raise or lower the signal
# Outline: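 H295R adrenal cells pre-stimulated 48 h with 10 uM forskolin, then exposed 48 h to chemical in 0.1% DMSO; corticosterone in medium quantified by HPLC-MS/MS, fitted bidirectionally versus DMSO without MTT-based concentration filtering.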
# [15] = CEETOX_H295R_DOC_noMTC: CeeTox H295R High-throughput Steroidogenesis Assay for DOC, maximum tolerated concentration (MTC) filtered results only (AID 2283918; active = hit-call score of the fitted dose curve at least 0.9, where 1 is the maximum; inactive = score below 0.9); settings: actives raise or lower the signal
# Outline: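 H295R cells prestimulated 48 h with 10 uM forskolin, then exposed 48 h to chemical in 0.1% DMSO. 11-Deoxycorticosterone in medium measured by MTBE extraction and HPLC-MS/MS; bidirectional fit vs DMSO, no MTC filter.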
# [16] = CEETOX_H295R_ESTRADIOL_noMTC: CeeTox H295R High-throughput Steroidogenesis Assay for Estradiol, maximum tolerated concentration (MTC) filtered results only (AID 2283919; active = hit-call score of the fitted dose curve at least 0.9, where 1 is the maximum; inactive = score below 0.9); settings: actives raise or lower the signal
# Outline: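 H295R human adrenal cells pre-stimulated 48 h with 10 uM forskolin, then exposed 48 h to chemical (0.1% DMSO final). Estradiol in medium measured by HPLC-MS/MS after MTBE extraction and dansyl derivatization; bidirectional fit versus DMSO, concentrations not MTT-filtered.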
# [17] = CEETOX_H295R_PROG_noMTC: CeeTox H295R High-throughput Steroidogenesis Assay for Progesterone (PROG), maximum tolerated concentration (MTC) filtered results only (AID 2283920; active = hit-call score of the fitted dose curve at least 0.9, where 1 is the maximum; inactive = score below 0.9); settings: actives raise or lower the signal
# Outline: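 H295R cells, prestimulated 48 h with 10 uM forskolin, exposed 48 h to chemical in 0.1% DMSO. Medium progesterone quantified by MTBE extraction and HPLC-MS/MS; bidirectional fit versus DMSO, concentrations not MTT-filtered.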
# [18] = CEETOX_H295R_ESTRONE_noMTC: CeeTox H295R High-throughput Steroidogenesis Assay for Estrone, maximum tolerated concentration (MTC) filtered results only (AID 2283921; active = hit-call score of the fitted dose curve at least 0.9, where 1 is the maximum; inactive = score below 0.9); settings: actives raise or lower the signal
# Outline: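 H295R cells prestimulated 48 h with 10 uM forskolin, then exposed 48 h to chemical in 0.1% DMSO; medium estrone measured by HPLC-MS/MS after MTBE extraction and dansyl derivatization, fitted bidirectionally versus DMSO without MTT-based MTC filtering.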
# [19] = CEETOX_H295R_ANDR_noMTC: CeeTox H295R High-throughput Steroidogenesis Assay for Androstenedione (ANDR), maximum tolerated concentration (MTC) filtered results only (AID 2283915; active = hit-call score of the fitted dose curve at least 0.9, where 1 is the maximum; inactive = score below 0.9); settings: actives raise or lower the signal
# Outline: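 H295R cells, passage 10 or below, prestimulated 48 h with 10 uM forskolin, then exposed 48 h to chemical in 0.1% DMSO. Medium androstenedione extracted with MTBE, quantified by HPLC-MS/MS; concentrations not MTC-filtered; bidirectional fit versus DMSO.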
# Sequence of frog Thyroid hormone Receptor alpha (TRa), thra-a (gene 397942) (P15204 whole entry, looked up, the tested form may be a part): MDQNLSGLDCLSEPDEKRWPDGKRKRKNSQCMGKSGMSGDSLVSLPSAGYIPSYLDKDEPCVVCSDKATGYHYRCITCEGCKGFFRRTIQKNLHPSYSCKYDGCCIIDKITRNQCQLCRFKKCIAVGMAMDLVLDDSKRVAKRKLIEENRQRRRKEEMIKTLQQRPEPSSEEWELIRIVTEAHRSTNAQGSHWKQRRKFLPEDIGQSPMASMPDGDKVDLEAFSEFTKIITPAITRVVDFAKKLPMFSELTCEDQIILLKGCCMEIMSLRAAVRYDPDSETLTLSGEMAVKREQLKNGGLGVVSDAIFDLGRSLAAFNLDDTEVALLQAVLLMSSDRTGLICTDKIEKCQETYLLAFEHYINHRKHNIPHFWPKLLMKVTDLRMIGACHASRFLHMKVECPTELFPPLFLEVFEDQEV
# Sequence of zebrafish Thyroid Hormone Receptor beta (TRb), thrb (gene 30607) (Q9PVE4 whole entry, looked up, the tested form may be a part): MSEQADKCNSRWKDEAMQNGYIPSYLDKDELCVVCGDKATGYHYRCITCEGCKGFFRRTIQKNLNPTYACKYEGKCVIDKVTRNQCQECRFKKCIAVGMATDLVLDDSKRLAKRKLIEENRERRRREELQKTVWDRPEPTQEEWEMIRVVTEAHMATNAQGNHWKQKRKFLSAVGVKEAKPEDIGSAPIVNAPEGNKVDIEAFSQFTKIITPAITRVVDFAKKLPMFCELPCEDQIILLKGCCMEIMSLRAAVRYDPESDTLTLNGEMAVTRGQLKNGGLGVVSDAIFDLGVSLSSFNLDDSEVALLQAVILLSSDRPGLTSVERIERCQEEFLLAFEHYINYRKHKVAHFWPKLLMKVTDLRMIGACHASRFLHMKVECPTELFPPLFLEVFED
# Sequence of human Thyroid hormone Receptor alpha (TRa), THRA (gene 7067) (P10827 whole entry, looked up, the tested form may be a part): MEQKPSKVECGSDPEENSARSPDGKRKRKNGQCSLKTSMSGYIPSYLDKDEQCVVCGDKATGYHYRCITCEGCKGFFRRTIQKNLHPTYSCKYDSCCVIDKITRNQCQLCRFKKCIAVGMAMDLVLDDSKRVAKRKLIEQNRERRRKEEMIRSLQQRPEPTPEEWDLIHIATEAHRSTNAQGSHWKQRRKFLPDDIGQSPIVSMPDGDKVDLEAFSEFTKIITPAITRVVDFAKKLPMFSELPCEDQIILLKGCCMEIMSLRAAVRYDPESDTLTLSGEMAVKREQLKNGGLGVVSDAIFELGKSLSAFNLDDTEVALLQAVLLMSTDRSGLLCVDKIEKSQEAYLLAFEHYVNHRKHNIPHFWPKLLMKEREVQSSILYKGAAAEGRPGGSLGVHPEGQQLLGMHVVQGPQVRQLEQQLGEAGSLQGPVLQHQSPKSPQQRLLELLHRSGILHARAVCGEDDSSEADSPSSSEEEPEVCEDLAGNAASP
# Sequence of human Thyroid hormone Receptor beta (TRb), THRB (gene 7068) (P10828 whole entry, looked up, the tested form may be a part): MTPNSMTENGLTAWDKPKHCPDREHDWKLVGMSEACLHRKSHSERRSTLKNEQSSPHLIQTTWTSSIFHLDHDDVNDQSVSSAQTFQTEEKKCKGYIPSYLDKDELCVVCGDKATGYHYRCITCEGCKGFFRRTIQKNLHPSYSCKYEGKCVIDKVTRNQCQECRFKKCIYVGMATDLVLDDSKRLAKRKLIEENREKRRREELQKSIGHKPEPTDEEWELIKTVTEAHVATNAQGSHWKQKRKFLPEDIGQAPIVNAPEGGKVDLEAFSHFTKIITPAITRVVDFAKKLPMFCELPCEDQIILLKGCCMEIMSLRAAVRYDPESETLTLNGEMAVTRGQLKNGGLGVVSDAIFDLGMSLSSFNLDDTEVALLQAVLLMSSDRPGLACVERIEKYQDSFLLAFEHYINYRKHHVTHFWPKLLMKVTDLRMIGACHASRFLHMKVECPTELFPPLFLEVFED
structure (smiles),measurement,setting,value
CC(C)(c1cc(Br)c(O)c(Br)c1)c1cc(Br)c(O)c(Br)c1,AC50,[1],14.4 µM (active)
same,outcome,[2],inactive
same,outcome,[3],inactive
same,outcome,[4],inactive
same,outcome,[5],inactive
same,AC50,[6],5.76 µM (active)
same,outcome,[7],inactive
same,AC50,[8],82.4 µM (active)
same,AC50,[9],13.6 µM (active)
Cc1c2ccccc2c(C)c2c1ccc1ccccc12,outcome,[1],inactive
same,AC50,[2],39.9 µM (active)
same,outcome,[3],inactive
same,outcome,[6],inactive
same,outcome,[8],inactive
same,outcome,[9],inactive
Cc1cc2c(cc1C(F)(F)F)N(C(=O)Nc1ccc(Oc3cccnc3C)nc1)CC2,outcome,[8],inactive
same,AC50,[9],8.93 µM (active)
O=C(Nc1ccc(Cl)cc1)Nc1ccc(Cl)c(Cl)c1,outcome,[8],inactive
same,outcome,[9],inactive
CCOC(=O)O[C@H](C)OC(=O)c1ccc2c(c1)cc(C(=O)NC1CCN(C(C)C)CC1)n2Cc1cc(-c2ccc(Cl)s2)on1,outcome,[8],inactive
same,AC50,[9],9.92 µM (active)
CC(=O)N1CCN(c2ccc(OC[C@H]3CO[C@](Cn4ccnc4)(c4ccc(Cl)cc4Cl)O3)cc2)CC1,AC50,[8],50 µM (active)
same,AC50,[9],9.92 µM (active)
c1ccc(C[n+]2cccc3ccccc32)cc1,outcome,[10],inactive
same,outcome,[11],inactive
same,outcome,[12],inactive
same,outcome,[13],inactive
same,outcome,[14],inactive
same,outcome,[15],inactive
same,outcome,[16],inactive
same,outcome,[17],inactive
same,outcome,[18],inactive
CCN(CC)C(=O)c1cc(S(=O)(=O)Cc2ccccc2)c(N2CCC(c3ccccc3)CC2)cc1N(CC)CCN(C)C,outcome,[8],inactive
same,outcome,[9],inactive
O=C(OCCCCCCOC(=O)c1ccccc1)c1ccccc1,outcome,[9],inactive
CN(C[C@@H](CC[N+]12CCC(C3CCCCC3)(CC1)CC2)c1ccc(Cl)c(Cl)c1)C(=O)c1cc(C(F)(F)F)cc(C(F)(F)F)c1,AC50,[8],66.3 µM (active)
same,AC50,[9],10.5 µM (active)
Clc1cc(Cl)c2c(c1)N=C1CCCCCN1C2,outcome,[8],inactive
same,outcome,[9],inactive
CCCCCCCCOc1ccc(C(=O)c2ccccc2)c(O)c1,AC50,[11],30.9 µM (active)
same,AC50,[12],27.4 µM (active)
same,AC50,[17],30.1 µM (active)
O=C(O)Cc1cc(I)c(Oc2ccc(O)c(I)c2)c(I)c1,outcome,[1],inactive
same,AC50,[2],0.00328 µM (active)
same,outcome,[3],inactive
same,AC50,[4],0.504 nM (active) and 5.79 nM (active)
same,AC50,[6],0.519 nM (active) and 0.826 nM (active)
same,AC50,[8],88.5 µM (active)
same,outcome,[9],inactive
CCCCOC(=O)c1ccc(O)cc1,outcome,[9],inactive
O=C(O)c1ccccc1C(=O)OCc1ccccc1,outcome,[10],inactive
same,outcome,[11],inactive
same,outcome,[12],inactive
same,outcome,[19],inactive
same,outcome,[13],inactive
same,outcome,[14],inactive
same,outcome,[15],inactive
same,outcome,[17],inactive
Clc1ccccc1C(c1ccccc1)(c1ccccc1)n1ccnc1,AC50,[8],50 µM (active)
same,AC50,[9],9.92 µM (active)
CN(C)C(=O)C1(N2CCCCC2)CCN(CC[C@@]2(c3ccc(Cl)c(Cl)c3)CN(C(=O)c3ccccc3)CCO2)CC1,outcome,[8],inactive
same,outcome,[9],inactive
O=C1c2ccccc2C(=O)N1CCc1noc(-c2ccc(CN3CCCCCC3)s2)n1,outcome,[8],inactive
same,AC50,[9],11.5 µM (active)
CN(C)c1ccc(C(=C2C=CC(=[N+](C)C)C=C2)c2ccc(N(C)C)cc2)cc1,AC50,[8],17.4 µM (active)
same,AC50,[9],5.35 µM (active)
O=c1[nH]sc2ccccc12,outcome,[8],inactive
same,outcome,[9],inactive
